The values below come from PubChem BioAssay (NCATS).

The target in assay [1] is Voltage-gated inwardly rectifying potassium channel KCNH2 (Homo sapiens) (UniProt Q12809). The assay is described as follows: qHTS Assay for Small Molecule Inhibitors of the Human hERG Channel Activity (AID 588834).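 Also: lower thallium flux fluorescence means stronger hERG block; nearly all actives have a fitted effect of over 50% in size.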 Also: potency is read from the fitted curve at half-maximal effect. Conditions: U2OS BacMam hERG, FluxOR thallium flux fluorescence; series mostly up to 46.1 µM. The method, boiled down: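 Step 1: BacMam hERG transduction of U2OS, 4 hrs RT. Step 2: overnight 37 °C, plate 2000 cells/well, 4 hr. Step 3: FluxOR load, compound 10 min, stimulate, read fluorescence.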
For orientation: In qHTS, concentration-response curves come from the screen itself.

The target of assay [2] is Luciferin 4-monooxygenase (Photinus pyralis) (UniProt P08659). The assay is described as follows: Biochemical firefly luciferase enzyme assay for NPC (AID 624030).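 Also: purified P. pyralis luciferase at 10 nM with luciferin and ATP substrate; nearly all actives have a fitted effect of over 70% in size.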 Conditions: purified P. pyralis luciferase, luminescence, 5 min; series mostly up to 58.6 µM. The method, boiled down: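 Purified P. pyralis luciferase at 10 nM in 50 mM Tris Acetate (final), luminescence read within 5 minutes of enzyme addition to compounds. Activity normalised to PTC124 versus DMSO; concentration-response curves classed by r2, magnitude and activity.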

Assay [3] in a line: S16 Schwann cell viability assay (CellTiter-Glo assay) (AID 624031). Also: nearly all actives have a fitted effect of over 70% in size. Also: potency is read from the fitted curve at half-maximal effect. Conditions: S16 rat Schwann cells viability, 24 h; series mostly up to 57.5 µM. The method, boiled down: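 This viability control uses native rat S16 Schwann cells grown in DMEM plus 10% FBS. After a 24 h compound treatment at 37 °C, CellTiter-Glo luminescence reports ATP content, scaled against DMSO-treated and cell-free wells.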
In general terms: In ATP-based viability assays light output follows the ATP content of the culture.

Assay [4] is described as follows: S16 Schwann cell PMP22 intronic element firefly luciferase assay (AID 624032). Also: nearly all actives have a fitted effect of over 30% in size. Also: potency is read from the fitted curve at half-maximal effect. Conditions: S16 rat Schwann cells, PMP22 element FLuc, 24 h; series mostly up to 57.5 µM. The method, boiled down: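 Rat S16 Schwann cells stably carrying firefly luciferase driven by a PMP22 intronic element, in 10% FBS, treated 24 h at 37 C. ONE-Glo luminescence normalized to PTC124 control and DMSO (0%); curves classed by r2, magnitude and activity.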

A short description of assay [5]: S16 Schwann cell PMP22 intronic element beta-lactamase assay (AID 624044; calls by dose curve; also: nearly all actives have a fitted effect of over 15% in size; also: potency is read from the fitted curve at half-maximal effect). Conditions: S16 rat Schwann cells, PMP22 element beta-lactamase FRET, 24 h; series mostly up to 38.3 µM. The method, boiled down: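 Beta-lactamase reporter under a PMP22 intronic regulatory element in stable S16 rat Schwann cells; 24 h compound exposure. 460 nm blue signal normalized between DMSO (0%) and potassium clavulanate, with 535 nm FRET tracking viability; curves classed by r2 and response.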

Results filed as inconclusive are left out. Activity calls are given as the source filed them. Unless noted, calls follow the shape of the dose curve; as a rule, active = well fitted curve in the direction sought with a large enough effect; inconclusive = small, poorly fitted or top-dose-only effect, or another doubt; inactive = no such curve, though single readings can be large; an effect the other way counts as inactive or inconclusive.

Sequence of Voltage-gated inwardly rectifying potassium channel KCNH2 (Homo sapiens) (Q12809 whole entry, looked up): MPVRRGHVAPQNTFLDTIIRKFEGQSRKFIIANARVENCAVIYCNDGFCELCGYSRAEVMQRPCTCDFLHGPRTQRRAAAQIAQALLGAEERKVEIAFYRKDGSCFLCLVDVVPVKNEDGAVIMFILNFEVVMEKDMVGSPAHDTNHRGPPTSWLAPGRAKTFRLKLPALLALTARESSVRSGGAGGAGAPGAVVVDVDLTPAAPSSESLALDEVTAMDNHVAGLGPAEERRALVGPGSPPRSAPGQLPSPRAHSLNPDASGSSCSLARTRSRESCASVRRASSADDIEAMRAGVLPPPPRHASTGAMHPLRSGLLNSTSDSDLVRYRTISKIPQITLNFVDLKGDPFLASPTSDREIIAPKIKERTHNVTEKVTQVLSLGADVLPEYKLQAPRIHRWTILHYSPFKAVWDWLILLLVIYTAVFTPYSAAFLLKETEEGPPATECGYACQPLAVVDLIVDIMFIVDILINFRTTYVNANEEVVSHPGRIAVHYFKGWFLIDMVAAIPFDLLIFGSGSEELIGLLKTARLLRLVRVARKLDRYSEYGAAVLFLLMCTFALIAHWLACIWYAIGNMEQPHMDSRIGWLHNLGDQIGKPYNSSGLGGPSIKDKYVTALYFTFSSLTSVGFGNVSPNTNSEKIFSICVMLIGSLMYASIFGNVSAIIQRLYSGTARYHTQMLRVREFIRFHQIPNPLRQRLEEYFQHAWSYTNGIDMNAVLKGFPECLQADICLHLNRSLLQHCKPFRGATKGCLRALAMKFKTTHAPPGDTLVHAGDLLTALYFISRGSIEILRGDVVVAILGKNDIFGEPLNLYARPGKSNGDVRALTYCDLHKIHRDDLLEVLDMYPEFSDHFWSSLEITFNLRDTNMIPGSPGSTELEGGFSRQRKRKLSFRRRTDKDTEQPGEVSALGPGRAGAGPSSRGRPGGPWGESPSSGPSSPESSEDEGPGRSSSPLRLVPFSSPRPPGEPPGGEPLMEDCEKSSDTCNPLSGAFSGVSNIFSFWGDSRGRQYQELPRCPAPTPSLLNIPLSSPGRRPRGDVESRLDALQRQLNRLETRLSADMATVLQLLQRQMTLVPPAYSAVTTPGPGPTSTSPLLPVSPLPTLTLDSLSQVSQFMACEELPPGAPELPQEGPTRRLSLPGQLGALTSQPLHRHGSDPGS
Sequence of Luciferin 4-monooxygenase (Photinus pyralis) (P08659 whole entry, looked up): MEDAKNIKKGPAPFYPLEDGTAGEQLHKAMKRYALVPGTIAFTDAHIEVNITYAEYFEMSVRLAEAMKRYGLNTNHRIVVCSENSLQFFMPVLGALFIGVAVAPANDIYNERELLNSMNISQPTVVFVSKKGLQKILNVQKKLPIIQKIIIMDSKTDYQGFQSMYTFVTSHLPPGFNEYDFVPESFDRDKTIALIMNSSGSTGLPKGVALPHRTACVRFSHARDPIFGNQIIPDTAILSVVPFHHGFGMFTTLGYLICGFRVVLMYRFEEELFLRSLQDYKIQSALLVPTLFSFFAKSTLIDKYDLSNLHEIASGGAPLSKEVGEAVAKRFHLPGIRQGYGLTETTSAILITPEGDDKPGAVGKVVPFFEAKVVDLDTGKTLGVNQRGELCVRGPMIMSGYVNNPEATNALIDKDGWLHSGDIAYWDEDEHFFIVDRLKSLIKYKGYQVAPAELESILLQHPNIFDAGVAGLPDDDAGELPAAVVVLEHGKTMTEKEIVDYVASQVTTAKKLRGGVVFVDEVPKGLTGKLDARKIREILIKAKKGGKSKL

As to `CC(=O)[C@H]1CC[C@H]2[C@@H]3CC[C@@H]4C[C@H](O)CC[C@]4(C)[C@H]3CC[C@]12C`, the Potency entry in assay [1] was “inactive”.

With `CC1(C)[C@H](C=C(Cl)Cl)[C@H]1C(=O)OCc1c(F)c(F)cc(F)c1F`, the Potency result in assay [1] is “inactive”.

Regarding `CN(C)[C@H](Cc1ccccc1)c1ccccc1`, in assay [1], the Potency result was “inactive”.

As for `C=CCN1CC[C@]23c4c5ccc(O)c4O[C@H]2[C@@H](O)C=C[C@H]3[C@H]1C5`, the Potency entry in assay [1], in assay [2], in assay [3] and in assay [4] was “inactive” throughout.

For `CC(C)CCC(=O)O[C@H]1CC[C@H]2[C@@H]3CCC4=CC(=O)CC[C@]4(C)[C@H]3CC[C@]12C`, in assay [1], the Potency was 25.1 µM (active).

In the case of `NCC[C@H](O)C(=O)N[C@@H]1C[C@H](N)[C@@H](O[C@H]2O[C@H](CN)[C@@H](O)[C@H](O)[C@H]2N)[C@H](O[C@@H]2O[C@H](CO)[C@@H](O)[C@H]2O)[C@H]1O`, in assay [1], the Potency result was “inactive”.

For the compound `O=C1C=C2C=C[C@@H]3C[C@@]2(O1)[C@H]1CCCCN31`, in assay [1], the Potency result was “inactive”.

With `CNC(C)C(O)c1ccc(O)cc1` (stereo not drawn), the Potency result in assay [1], in assay [3] and in assay [5] was “inactive” in each case. Moreover, in assay [4], the Potency is 2.28 µM (active).

`CC(C)(O)C1C2OC(=O)C1C1(O)CC3OC34C(=O)OC2C14C` (stereo not drawn): the Potency entry in assay [1], in assay [3], in assay [4] and in assay [5] was “inactive” throughout.

Consider `O=C1CCCCC1CN1CCCCC1` (stereo not drawn), for which the Potency entry in assay [1], in assay [2], in assay [3] and in assay [5] was “inactive” in each case.

In the case of `COc1ccc2c3c1O[C@H]1C(=O)CC[C@H]4[C@@H](C2)N(C)CC[C@]314`, the Potency entry in assay [1], in assay [3] and in assay [5] was “inactive” each time.

Consider `CNC1(c2ccccc2Cl)CCCCC1=O` (stereo not drawn), for which the Potency result in assay [1], in assay [2], in assay [3] and in assay [5] was “inactive” in each case.

With `Oc1cccc[c]1[Hg][Cl]`, the Potency in assay [1] was 20 µM (active); in assay [3], 1.28 µM (active); in assay [4] it was 0.642 µM (active); in assay [5], 4.46 µM (active).
